Drawing on PubChem BioAssay AID1224856 (National Center for Advancing Translational Sciences (NCATS), 2016), this text covers Potency for 40 compounds.

Records with an inconclusive call do not appear. A call without a number means that no potency is given here. The source made the active and inactive calls. Calls come from the whole dose curve; as a rule, active = well fitted curve in the direction sought with a large enough effect; inconclusive = small, poorly fitted or top-dose-only effect, or another doubt; inactive = no such curve, though single readings can be large or run the other way.

A short description of this experiment: Cell viability assay for measurement of the protective activity of small molecules against cell death caused by Zika virus infection in human astrocytes. As to conditions: human astrocytes ZIKV-induced death, ATP luminescence, 72 h; series mostly up to 46.1 µM. From the text:
National Center for Advancing Translational Sciences [NCATS] Johns Hopkins University School of Medicine Florida State University Assay Overview: Zika virus infection causes cell death in certain cell types including human neural progenitor cells (hNPCs), astrocytes, and astrocytoma cell line (SNB-19). This cell viability assay measures the ATP content (level) in human astrocytes using a luminescence readout that is proportional to viable cell numbers. Decrease in the luminescence signal after Zika virus infection indicates the cell death caused by Zika virus. Small molecule inhibitors […] the decreased luminescence signal after Zika virus infection, indicating the protective effect of that small molecule on the cell death caused by Zika virus infection. This observed protective effect of small molecules against Zika virus induced cell death may result from inhibition of virus replication or cellular response to the virus infection.
Assay Protocol Summary: The medium for astrocytes contains AM basal medium (ScienCell, Cat.# 1801), AGS (ScienCell, Cat.# 1801), 10% FBS, and 1% Pen/Strep. The ATP content assay kit (PerkinElmer, Cat.# 6016731) was used to determine cell viability. The reagent was reconstituted and prepared as described by the manufacturer. Cells were seeded in 384- or 1536-well assay plates and cultured at 37 C with 5% CO2 for 16 to 20 hours. The typical cell seeding density in the 1536-well plate assay is 350 cells/well in 3 ul medium for astrocytes in the tissue cultured treated/PDL coated plates. Compounds were added to cells and incubated for one hour before addition of ZIKV solution to cells (2 FFU/cell). After incubation at 37 C with 5% CO2 for 72 hours, the reagent mixture of the ATP content assay kit was added to each well, followed by incubation at room temperature for 10 minutes. The luminescence intensity of the assay plates was measured using a ViewLux plate reader (PerkinElmer). […] The percentage inhibitions of the decreased cell viability by small molecule inhibitors were then calculated.
Turning to `O=C(Nc1ncc([N+](=O)[O-])s1)c1cccs1`, the Potency result was “inactive”. Under `O=C1C[C@@H](c2ccc(O)cc2)Oc2cc(O)cc(O)c21` stands “inactive”. The result for `CO[C@H]1C(=O)[C@]2(C)[C@@H](OC)C[C@H]3OC[C@@]3(OC(C)=O)[C@H]2[C@H](OC(=O)c2ccccc2)[C@]2(O)C[C@H](OC(=O)[C@H](O)[C@@H](NC(=O)OC(C)(C)C)c3ccccc3)C(C)=C1C2(C)C` reads “inactive”; that for `NC(=O)c1cccc2[nH]c(-c3ccc([C@H]4CCCN4)cc3F)nc12`, “inactive”.

Take `CC[n+]1c(-c2ccccc2)c2cc(N)ccc2c2ccc(N)cc21`: the Potency is 1950 nM (active). On to `O=C(Nc1ccc(OC(F)(F)F)cc1)c1sccc1NCc1ccnc2ccccc12`, for which the Potency entry was “inactive”. Under `CN1CCN(c2cc3c(nn2)Oc2ccccc2N3C)CC1` stands “inactive”; under `O=C(O)c1cc([N+](=O)[O-])ccc1NCCCc1ccccc1`, “inactive”; under `O=C(O)[C@H](CC(=O)N1C[C@@H]2CCCC[C@H]2C1)Cc1ccccc1`, “inactive”. The result for `CC(C)[C@H]1C(=O)N[C@H](CO)Cc2c[nH]c3cccc(c23)N1C` reads 1090 nM (active).

With `COc1ccc(CC2=NN3C([C@@H](CCc4ccccc4)[C@@H](C)O)=NC(C)C3C(=O)N2)cc1OC` (stereo not given in full), the Potency entry is “inactive”. The result for `CC(C)N[C@@H]1CCn2c(=O)[nH]c3cccc(c32)[C@@H]1O` reads “inactive”.

For the compound `CC(=Cc1ccccc1)C=C1SC(=S)N(CC(=O)O)C1=O`, the Potency result was “inactive”. Under `CCCC(=O)OC[C@@H](OC(=O)CCC)[C@@H](OC(=O)CCC)[C@H](Cn1c2nc(=O)[nH]c(=O)c-2nc2cc(C)c(C)cc21)OC(=O)CCC` stands “inactive”; under `Cc1[nH]c(C=C2C(=O)Nc3ccccc32)c(C)c1CCC(=O)O`, “inactive”; under `CCN(CC)c1ccc(C(=C2C=CC(=[N+](CC)CC)C=C2)c2cc(S(=O)(=O)O)ccc2S(=O)(=O)[O-])cc1`, “inactive”. As for `CCCS(=O)c1ccc2nc(NC(=O)OC)[nH]c2c1` (stereo not given), the Potency result is “inactive”. Under `COc1ccc2nc(NC(=O)Nc3ccccc3)sc2c1` stands “inactive”. On to `Nc1nc2ccc([N+](=O)[O-])cc2s1`, for which the Potency result was “inactive”. The result for `NC1CCC(Nc2nc(Nc3ccc(C(=O)N4CCCCC4)cc3)c3ncn(-c4cccc(F)c4)c3n2)CC1` (stereo not given) reads “inactive”; that for `COc1cccc2c1C(=O)c1c(O)c3c(c(O)c1C2=O)C[C@@](O)(C(=O)CO)C[C@@H]3O[C@H]1C[C@H](N)[C@H](O[C@@H]2CCCCO2)[C@H](C)O1`, “inactive”; that for `CC=CC[C@@H](C)C(=O)[C@H]1C(=O)N[C@@H](C(C)C)C(=O)N(C)CC(=O)N(C)[C@@H](CC(C)C)C(=O)N[C@@H](C(C)C)C(=O)N(C)[C@@H](CC(C)C)C(=O)N[C@@H](C)C(=O)N[C@H](C)C(=O)N(C)[C@@H](CC(C)C)C(=O)N(C)[C@@H](CC(C)C)C(=O)N(C)[C@@H](C(C)C)C(=O)N1C`, “inactive”. Regarding `COc1ccc(-c2cc(=S)ss2)cc1`, the Potency entry was “inactive”.

Take `CS(=O)(=O)c1ccc(-c2cn3ccccc3n2)cc1`: the Potency entry was “inactive”. Regarding `N[C@H](CSC(c1ccccc1)(c1ccccc1)c1ccccc1)C(=O)O`, the Potency entry is “inactive”. The result for `O=C1c2ccccc2-[n+]2ccc3c([nH]c4ccccc43)c21` reads “inactive”; that for `O=C(O)[C@@H](c1ccc(OCc2ccc3ccccc3n2)cc1)C1CCCC1`, “inactive”; that for `CCCSc1ccc2nc(NC(=O)OC)[nH]c2c1`, “inactive”. Under `O=C(Oc1ccccc1)c1cccc(C(=O)Oc2ccccc2)c1` stands “inactive”; under `O=C(/C=C/c1ccc(O)cc1)c1ccc(O)cc1O`, “inactive”; under `Cc1nc(-c2ccc(OCC(C)C)c(C#N)c2)sc1C(=O)O`, “inactive”.

As to `Nc1ccc(N=Nc2ccccc2)c(N)n1`, the Potency entry was “inactive”.

Regarding `O=S(=O)(O)c1ccc2nc(-c3ccccc3)[nH]c2c1`, the Potency result was “inactive”. Under `CC(C(=O)O)c1ccc(C(=O)c2ccccc2)s1` (stereo not given) stands “inactive”. Regarding `C[C@H](NC(=O)C(=O)Nc1ccccc1C(C)(C)C)C(=O)N[C@@H](CC(=O)O)C(=O)COc1c(F)c(F)cc(F)c1F`, the Potency was 3880 nM (active). As for `CC[C@]1(O)C[C@H]2CN(CCc3c([nH]c4ccccc34)[C@@](C(=O)OC)(c3cc4c(cc3OC)N(C=O)[C@H]3[C@@](O)(C(=O)OC)[C@H](OC(C)=O)[C@]5(CC)C=CCN6CC[C@]43[C@@H]65)C2)C1`, the Potency result is “inactive”. The result for `CNC(=O)c1ccccc1Sc1ccc2c(/C=C/c3ccccn3)n[nH]c2c1` reads “inactive”. The result for `CCC(C(=O)O)c1ccc(N2Cc3ccccc3C2=O)cc1` (stereo not given) reads “inactive”; that for `Cc1nc(N)sc1-c1ccnc(Nc2ccc(N3CCOCC3)cc2)n1`, “inactive”. In the case of `Cc1ccc(C(=O)c2ccc(CC(=O)O)n2C)cc1`, the Potency result is “inactive”.
